For the first experiment, the system named is Plasmodium falciparum. The experiment in a line: GSK_TCMDC: Inhibition of Plasmodium falciparum 3D7 in whole red blood cells, using parasite LDH activity as an index of growth. Test compounds present at 2uM. In kind it is functional.
Consider `CC(=O)Nc1ccc([N+](=O)[O-])c2c(Br)cccc12`, for which the Inhibition amounted to 100%.
Same read-out and setting: the result for `COc1ccc(Nc2ncc3c(-c4cccc(NC(=O)Cc5ccncc5)c4)c[nH]c3n2)cc1OC` reads 99%; that for `Cc1nc(C(=O)N2CCCC[C@H]2CNC(=O)c2ccc(-c3ccc(N4CCCC4=O)cc3C)cc2)c(-c2ccc(F)cc2)s1`, 98%.
Consider `Br.CC1(C)NC(N)=NC(=N)N1OCCSc1ccc(Cl)c(Cl)c1`, for which the Inhibition was determined as 96%.
In turn, `COc1cccc(-c2ccc3ccnc(N)c3c2)c1.O=C(O)C(F)(F)F` had an Inhibition of 100%.
The same measure, in the same setting: the result for `O=C(/C=C/c1ccc(Cl)c(Cl)c1)NCCCCCN1CCC(NC(=O)Nc2cc(Cl)cc(Cl)c2)CC1` reads 94%.
The molecule `CN1CCN(c2ccc(-c3cccc(NC(=O)c4cccc(Cl)c4)c3)nn2)CC1` registered an Inhibition of 94%.
On the same count and under the same terms, the result for `O=C(O)C(F)(F)F.c1ccc2[nH]c(-c3ccc(-c4ccc(CNCCc5ccncc5)cc4)s3)nc2c1` reads 100%; that for `COc1ccc(NC(=O)c2ccc(Br)c(C)c2)cc1N1CCN(CCCc2c[nH]c3ccccc23)CC1`, 100%.
Molecule `Cl.Clc1ccc2c(NCCc3ccccc3)ccnc2c1` displayed an Inhibition of 93%.
Regarding `Cc1cc(N[C@@H](CC(C)C)C(=O)NCc2cccs2)nc(NCCc2ccccc2)n1.O=C(O)C(F)(F)F`, the Inhibition was found to be 94%.
Same read-out and setting: the result for `O=C(/C=C/c1ccc(Cl)c(Cl)c1)NCCCCCCN1CCN(C(=O)Nc2ccc(Cl)c(Cl)c2)CC1` reads 88%; that for `COc1ccc2c(N/N=C/c3cccc([N+](=O)[O-])c3)ccnc2c1`, 100%.
The same measure, in the same setting: the result for `COc1cc2ncnc(Nc3ccc(OCc4ccccc4)c(I)c3)c2cc1OC.Cl` reads 98%.
Still for that read-out and setting: the value for `O=C(NC1CCN(Cc2ccc3c(c2)OCCO3)CC1)c1ccc(-c2cccc(Cl)c2)s1.O=C(O)C(F)(F)F` was 93%.
`CCOc1ccc2[nH]c(C)cc(=NN=Cc3ccccc3)c2c1` showed an Inhibition of 96%.
On the same count and under the same terms, the result for `O=C(NCCCCCN1CCC(c2ccc(O)cc2)CC1)c1ccc(-c2ccccc2)cc1` reads 92%; that for `COc1ccc2nc3cc(Cl)ccc3c(NCCCCCCNc3c4ccc(Cl)cc4nc4ccc(OC)cc34)c2c1.Cl.Cl.Cl.Cl`, 96%; that for `COc1ccc(NC(=O)Nc2ccc(-c3cccc(-c4nc5ccccc5[nH]4)c3)cc2)cc1`, 99%.
On the same count and under the same terms, the result for `Cc1ccc2[nH]c(C)cc(=NN=Cc3cccc(F)c3)c2c1` reads 99%.
In turn, `Cc1cccc2nc(-c3ccc(-c4cccc(NC(=O)c5ccncc5)c4)cc3)[nH]c12` registered an Inhibition of 98%.
On the same count and under the same terms, the result for `COc1cccc(Nc2nc(N)c3ccccc3n2)c1.Cl` reads 88%; that for `CN(C)c1ccc(C=C2SC(=N)N(c3nccs3)C2=O)cc1`, 97%; that for `COc1ccccc1/C=C/C(=O)NCCC1CCN(CCCCCNC(=O)/C=C/c2ccc(Cl)c(Cl)c2)CC1`, 94%.
In turn, `CC(=O)NC1=NC(C)(C)N(OCc2ccc(Cl)c(Cl)c2)C(NC(C)=O)=N1` registered an Inhibition of 94%.
Still for that read-out and setting: the result for `Cc1cc(F)ccc1-c1nc(Nc2ccncc2)c2ccn(C)c2n1` reads 89%; that for `Nc1cc(-c2cccc(Cl)c2)nn1-c1ccnc2cc(Cl)ccc12`, 99%.
With `CCc1ccc(O)c(-c2cc(C(=O)Nc3cccnc3)[nH]n2)c1`, the Inhibition is given as 98%.
Still for that read-out and setting: the result for `COc1cc(C2=NN(S(=O)(=O)c3c(C)cc(C)cc3C)CCCC2)ccc1Cl` reads 85%; that for `O=C(c1cccc(-c2noc(C(F)(F)F)n2)c1)N1CCN(c2nsc3ccccc23)CC1`, 90%; that for `COc1ccccc1CCNc1nc(C)cc(N[C@@H](CC(C)C)C(=O)NCCc2ccccc2)n1.O=C(O)C(F)(F)F`, 97%.
`COc1ccccc1/C=C/C(=O)N(C)C1CCN(CCCCCNC(=O)/C=C/c2ccc(Cl)c(Cl)c2)C1` (stereo not given): the Inhibition is reported as 94%.
The same measure, in the same setting: the value for `CS(=O)(=O)c1cccc(-c2cnc(N)c3cc(-c4cccc(F)c4)ccc23)c1` was 97%.
The same measure, in the same setting: the value for `CCN(CC)CCN(Cc1ccc(-c2ccc(Br)cc2)cc1)C(=O)Cn1c(CCc2cccc(F)c2F)nc(=O)c2ccccc21.O=C(O)C(O)C(O)C(=O)O` was 98%; that for `CN1CCN(C(C(=O)NCc2cc(Cl)cc(Cl)c2)c2ccccc2-c2ccsc2)CC1` (stereo not given) was 95%.
The molecule `Cc1cc(-c2ccc(S(=O)(=O)Nc3cc4c(cc3OC(C)C)CCN(C)CC4)cc2)ccc1Cl.Cl` yielded an Inhibition of 90%.
In the case of `CNC(=O)C(C)N(c1ccc(Cl)cc1)c1nc(C(C)(C)C)cs1` (stereo not given), the Inhibition was 99%.
The same measure, in the same setting: the result for `O=C(NC1CCC(N2CCC(c3nc4ccccc4s3)CC2)CC1)c1cc2ccccc2[nH]1` (stereo not given) reads 94%; that for `COc1cc2nc(NCc3ccccc3)nc(NCc3ccccc3)c2cc1OC`, 100%; that for `O=C(CCC1CCCC1)N(Cc1ccc(-c2ccc(CNCCc3ccccc3)cc2)cc1)C1CCCNC1.O=C(O)C(F)(F)F` (stereo not given), 90%.

For the next experiment, the system named is Plasmodium falciparum. In words: GSK_TCMDC: Inhibition of Plasmodium falciparum Dd2 in whole red blood cells, using parasite LDH activity as an index of growth. Test compounds present at 2uM. Format: functional.
Regarding `CC(=O)Nc1ccc([N+](=O)[O-])c2c(Br)cccc12`, the Inhibition was found to be 0%.
In turn, `COc1ccc(Nc2ncc3c(-c4cccc(NC(=O)Cc5ccncc5)c4)c[nH]c3n2)cc1OC` came in with an Inhibition of 87%.
`Cc1nc(C(=O)N2CCCC[C@H]2CNC(=O)c2ccc(-c3ccc(N4CCCC4=O)cc3C)cc2)c(-c2ccc(F)cc2)s1` returned an Inhibition of 94%.
Molecule `Br.CC1(C)NC(N)=NC(=N)N1OCCSc1ccc(Cl)c(Cl)c1` displayed an Inhibition of 95%.
Still for that read-out and setting: the value for `COc1cccc(-c2ccc3ccnc(N)c3c2)c1.O=C(O)C(F)(F)F` was 93%; that for `O=C(/C=C/c1ccc(Cl)c(Cl)c1)NCCCCCN1CCC(NC(=O)Nc2cc(Cl)cc(Cl)c2)CC1` was 5%; that for `CN1CCN(c2ccc(-c3cccc(NC(=O)c4cccc(Cl)c4)c3)nn2)CC1` was 37%.
Same read-out and setting: the result for `O=C(O)C(F)(F)F.c1ccc2[nH]c(-c3ccc(-c4ccc(CNCCc5ccncc5)cc4)s3)nc2c1` reads 98%.
Still for that read-out and setting: the result for `COc1ccc(NC(=O)c2ccc(Br)c(C)c2)cc1N1CCN(CCCc2c[nH]c3ccccc23)CC1` reads 64%; that for `Cl.Clc1ccc2c(NCCc3ccccc3)ccnc2c1`, 99%.
`Cc1cc(N[C@@H](CC(C)C)C(=O)NCc2cccs2)nc(NCCc2ccccc2)n1.O=C(O)C(F)(F)F`: the Inhibition was found to be 8%.
The molecule `O=C(/C=C/c1ccc(Cl)c(Cl)c1)NCCCCCCN1CCN(C(=O)Nc2ccc(Cl)c(Cl)c2)CC1` showed an Inhibition of 0%.
For `COc1ccc2c(N/N=C/c3cccc([N+](=O)[O-])c3)ccnc2c1`, the Inhibition worked out at 99%.
`COc1cc2ncnc(Nc3ccc(OCc4ccccc4)c(I)c3)c2cc1OC.Cl` gave an Inhibition of 62%.
The same measure, in the same setting: the value for `O=C(NC1CCN(Cc2ccc3c(c2)OCCO3)CC1)c1ccc(-c2cccc(Cl)c2)s1.O=C(O)C(F)(F)F` was 9%.
On the same count and under the same terms, the result for `CCOc1ccc2[nH]c(C)cc(=NN=Cc3ccccc3)c2c1` reads 8%.
Turning to `O=C(NCCCCCN1CCC(c2ccc(O)cc2)CC1)c1ccc(-c2ccccc2)cc1`, the Inhibition amounted to 0%.
Molecule `COc1ccc2nc3cc(Cl)ccc3c(NCCCCCCNc3c4ccc(Cl)cc4nc4ccc(OC)cc34)c2c1.Cl.Cl.Cl.Cl` had an Inhibition of 79%.
For the molecule `COc1ccc(NC(=O)Nc2ccc(-c3cccc(-c4nc5ccccc5[nH]4)c3)cc2)cc1`, the Inhibition is given as 41%.
On the same count and under the same terms, the result for `Cc1ccc2[nH]c(C)cc(=NN=Cc3cccc(F)c3)c2c1` reads 99%.
Turning to `Cc1cccc2nc(-c3ccc(-c4cccc(NC(=O)c5ccncc5)c4)cc3)[nH]c12`, the Inhibition was determined as 8%.
Turning to `COc1cccc(Nc2nc(N)c3ccccc3n2)c1.Cl`, the Inhibition worked out at 47%.
Still for that read-out and setting: the value for `CN(C)c1ccc(C=C2SC(=N)N(c3nccs3)C2=O)cc1` was 50%.
The molecule `COc1ccccc1/C=C/C(=O)NCCC1CCN(CCCCCNC(=O)/C=C/c2ccc(Cl)c(Cl)c2)CC1` came in with an Inhibition of 0%.
The same measure, in the same setting: the result for `CC(=O)NC1=NC(C)(C)N(OCc2ccc(Cl)c(Cl)c2)C(NC(C)=O)=N1` reads 97%; that for `Cc1cc(F)ccc1-c1nc(Nc2ccncc2)c2ccn(C)c2n1`, 8%; that for `Nc1cc(-c2cccc(Cl)c2)nn1-c1ccnc2cc(Cl)ccc12`, 33%.
Turning to `CCc1ccc(O)c(-c2cc(C(=O)Nc3cccnc3)[nH]n2)c1`, the Inhibition is 99%.
The same measure, in the same setting: the result for `COc1cc(C2=NN(S(=O)(=O)c3c(C)cc(C)cc3C)CCCC2)ccc1Cl` reads 76%; that for `O=C(c1cccc(-c2noc(C(F)(F)F)n2)c1)N1CCN(c2nsc3ccccc23)CC1`, 81%; that for `COc1ccccc1CCNc1nc(C)cc(N[C@@H](CC(C)C)C(=O)NCCc2ccccc2)n1.O=C(O)C(F)(F)F`, 81%.
Still for that read-out and setting: the value for `COc1ccccc1/C=C/C(=O)N(C)C1CCN(CCCCCNC(=O)/C=C/c2ccc(Cl)c(Cl)c2)C1` (stereo not given) was 14%; that for `CS(=O)(=O)c1cccc(-c2cnc(N)c3cc(-c4cccc(F)c4)ccc23)c1` was 13%.
The molecule `CCN(CC)CCN(Cc1ccc(-c2ccc(Br)cc2)cc1)C(=O)Cn1c(CCc2cccc(F)c2F)nc(=O)c2ccccc21.O=C(O)C(O)C(O)C(=O)O` registered an Inhibition of 74%.
On the same count and under the same terms, the result for `CN1CCN(C(C(=O)NCc2cc(Cl)cc(Cl)c2)c2ccccc2-c2ccsc2)CC1` (stereo not given) reads 80%; that for `Cc1cc(-c2ccc(S(=O)(=O)Nc3cc4c(cc3OC(C)C)CCN(C)CC4)cc2)ccc1Cl.Cl`, 19%; that for `CNC(=O)C(C)N(c1ccc(Cl)cc1)c1nc(C(C)(C)C)cs1` (stereo not given), 98%.
Same read-out and setting: the value for `O=C(NC1CCC(N2CCC(c3nc4ccccc4s3)CC2)CC1)c1cc2ccccc2[nH]1` (stereo not given) was 37%; that for `COc1cc2nc(NCc3ccccc3)nc(NCc3ccccc3)c2cc1OC` was 100%.
On to `O=C(CCC1CCCC1)N(Cc1ccc(-c2ccc(CNCCc3ccccc3)cc2)cc1)C1CCCNC1.O=C(O)C(F)(F)F` (stereo not given), for which the Inhibition amounted to 71%.

In general, Inhibition refers to the share of the control response that was lost under treatment. A low value points to little suppression.
